This note sets out measurements from PubChem BioAssay.

For part of these data: Potency and affinity values are given separately. Active and inactive are the calls of the source.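 The calls were made as follows, unless noted: active = dose curve with midpoint inside tested range, moderate steepness, plateau gap beyond fit error, low compound glow and bead-link interference; inactive = the rest.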

Assay [1] addresses Cell division control protein 42 homolog (Homo sapiens) (UniProt P60953). The assay can be described thus: activated mutant Cdc42 GTP-binding inhibitors, dose response, biochemical, multiplex bead flow cytometry, Bodipy-FL-GTP (AID 1333;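 active = fitted half-maximal concentration within the tested dose range, moderate curve steepness, a statistically real signal drop, and little compound fluorescence or tag-binding interference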). (In general: A flow cytometer gives signals particle by particle.)
For assay [2] the target is unchanged. The assay can be described thus: wildtype Cdc42 GTP-binding inhibitors, dose response, biochemical, multiplex bead flow cytometry, Bodipy-FL-GTP (AID 1334;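 active = fitted half-maximal concentration within the tested range, moderate curve steepness, significant signal drop, and little compound fluorescence or bead-linkage interference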). Conditions: bead-based flow cytometry, Bodipy-FL-GTP binding to GST-Cdc42; at 100 µM (top of the series) unless noted.
In assay [3] the target is GTPase HRas (Homo sapiens) (UniProt P01112). Description: inhibitors of GTP binding to wildtype Ras, dose response, biochemical, multiplex bead flow cytometry (AID 1335;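 active = fitted half-maximal concentration within 10 nM to 100 µM, steepness 0.5 to 2, significant signal drop, low assay interference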). To be noted: bead-based flow cytometry, Bodipy-GTP binding to GST-Ras; at 100 µM (top of the series) unless noted.
Assay [4] has as its system Ras-related protein Rab-7a (dog), GTP binding. Description: Rab7 GTP binding inhibitors, potency, dose response, biochemical, wildtype, multiplex bead flow cytometry (AID 1336; call rule not given here).
Assay [5] addresses Ras-related C3 botulinum toxin substrate 1 (Homo sapiens) (UniProt P63000). Description: wildtype Rac1 GTP binding inhibitors, dose response, biochemical, multiplex bead flow cytometry (AID 1340). Conditions: GST-Rac1 beads, Bodipy-FL-GTP binding; at 100 µM (top of the series) unless noted.
In assay [6] the target is GTPase HRas (Homo sapiens) (UniProt P01112). The assay can be described thus: activated Ras mutant GTP binding inhibitors, dose response, biochemical, multiplex bead flow cytometry (AID 1341;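 active = dose-response curve with midpoint inside the tested range, moderate steepness, significant amplitude and little compound fluorescence or bead-attachment interference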;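 also: GST-tagged constitutively activated Ras mutant immobilized on beads and multiplexed with other GTPases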).

Chain of GTPase HRas (Homo sapiens) (P01112 whole entry, looked up): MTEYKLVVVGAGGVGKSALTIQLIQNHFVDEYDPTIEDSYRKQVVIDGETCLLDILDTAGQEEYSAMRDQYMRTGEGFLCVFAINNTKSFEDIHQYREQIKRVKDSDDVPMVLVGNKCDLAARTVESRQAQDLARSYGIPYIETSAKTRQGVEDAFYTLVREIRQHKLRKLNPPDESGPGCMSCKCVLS
Chain of Cell division control protein 42 homolog (Homo sapiens) (P60953 whole entry, looked up): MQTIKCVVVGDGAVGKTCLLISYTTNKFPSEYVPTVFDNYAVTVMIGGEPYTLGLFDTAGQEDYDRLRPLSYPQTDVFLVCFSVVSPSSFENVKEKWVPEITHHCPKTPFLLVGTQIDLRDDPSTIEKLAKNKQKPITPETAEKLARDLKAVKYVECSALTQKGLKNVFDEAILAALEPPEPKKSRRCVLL

Take `O=C(Nc1cccc(-c2nnc(-c3ccco3)o2)c1)c1ccccc1`: the outcome in assay [1], in assay [4] and in assay [6] was inactive. Moreover, the fluorescence, percent of control (lower = inhibition) in assay [2] stood at 33.7%. For the same compound, the GTP binding, percent of control in assay [3] came to 76.1%. This compound registered a GTP binding signal, raw median fluorescence (lower = inhibition) (MCF (arbitrary fluorescence units)) in assay [5] of 190.

For the compound `CCOC(=O)c1cnc2c(C#N)cnn2c1N`, the compound was called inactive in assay [1], in assay [4] and in assay [6]. For the same compound, the fluorescence, percent of control (lower = inhibition) in assay [2] is 33.6%. In assay [3], this compound displayed a GTP binding, percent of control of 72.1%. The compound also yielded a GTP binding signal, raw median fluorescence (lower = inhibition) (MCF (arbitrary fluorescence units)) in assay [5] of 167.

With `Cc1cc(NC(=O)/C(C#N)=C/c2ccc(-c3ccc(SC(F)F)cc3)o2)n(-c2ccccc2)n1`, the compound was classed as inactive in assay [1], in assay [4] and in assay [6]. Also, the fluorescence, percent of control (lower = inhibition) in assay [2] came to 75.1%. In assay [3], the GTP binding, percent of control came out at 96.7%. Further, the GTP binding signal, raw median fluorescence (lower = inhibition) (MCF (arbitrary fluorescence units)) in assay [5] was determined as 211.

As to `COc1ccc(/C=C2\SC(=S)N(CCCC(=O)NNC(=O)c3ccccc3O)C2=O)cc1`, the call in assay [1], in assay [4] and in assay [6] was inactive. In addition, the fluorescence, percent of control (lower = inhibition) in assay [2] worked out at 32.8%. Further, the GTP binding, percent of control in assay [3] came to 73.5%. The compound also yielded a GTP binding signal, raw median fluorescence (lower = inhibition) (MCF (arbitrary fluorescence units)) in assay [5] of 203.

For `COc1ccc(C(CC(=O)O)NC(=O)c2cc3cc(Br)ccc3oc2=O)cc1OC` (stereo not given), the outcome in assay [1], in assay [4] and in assay [6] was inactive. Also, the fluorescence, percent of control (lower = inhibition) in assay [2] was determined as 31%. The GTP binding, percent of control in assay [3] was 78.7%. Besides, the GTP binding signal, raw median fluorescence (lower = inhibition) (MCF (arbitrary fluorescence units)) in assay [5] is 213.

In the case of `O=[N+]([O-])c1cc(-c2ncccn2)c([N+](=O)[O-])s1`, the call in assay [1], in assay [4] and in assay [6] was inactive. Moreover, the fluorescence, percent of control (lower = inhibition) in assay [2] was determined as 16.9%. This compound also came in with a GTP binding, percent of control in assay [3] of 70.3%. The GTP binding signal, raw median fluorescence (lower = inhibition) (MCF (arbitrary fluorescence units)) in assay [5] came to 292.

For `Cn1nc(C(F)(F)F)c(/C=N/OC(=O)c2ccccc2)c1SCc1ccc(Cl)cc1`, the call in assay [1], in assay [4] and in assay [6] was inactive. Further, the fluorescence, percent of control (lower = inhibition) in assay [2] is 98.8%. In assay [3], this compound displayed a GTP binding, percent of control of 181%. In addition, in assay [5], the GTP binding signal, raw median fluorescence (lower = inhibition) (MCF (arbitrary fluorescence units)) was 175.

Take `COc1cc(/C=N/NC(N)=O)cc([N+](=O)[O-])c1O`: the compound was classed as inactive in assay [1], in assay [4] and in assay [6]. In addition, the fluorescence, percent of control (lower = inhibition) in assay [2] stood at 35.1%. The GTP binding, percent of control in assay [3] came out at 78.6%. In assay [5], this compound yielded a GTP binding signal, raw median fluorescence (lower = inhibition) (MCF (arbitrary fluorescence units)) of 175.

As for `COc1ccc2c(C)cc3nncn3c2c1`, the result in assay [1], in assay [4] and in assay [6] was inactive. In assay [2], the fluorescence, percent of control (lower = inhibition) worked out at 51.4%. This compound also returned a GTP binding, percent of control in assay [3] of 92.8%. In assay [5], the GTP binding signal, raw median fluorescence (lower = inhibition) (MCF (arbitrary fluorescence units)) worked out at 202.

Regarding `CNC(=O)COC(=O)c1cc(NC(=O)c2ccco2)c(OC)c(OC)c1`, the compound was called inactive in assay [1], in assay [4] and in assay [6]. Moreover, the fluorescence, percent of control (lower = inhibition) in assay [2] was 39.3%. In assay [3], this compound yielded a GTP binding, percent of control of 78%. In assay [5], this compound returned a GTP binding signal, raw median fluorescence (lower = inhibition) (MCF (arbitrary fluorescence units)) of 158.

As for `Cc1nnc(N2CCOCC2)c2nn(-c3cccc(Cl)c3)c(C)c12`, the compound was called inactive in assay [1], in assay [4] and in assay [6]. In addition, in assay [2], the fluorescence, percent of control (lower = inhibition) was 204%. The compound also showed a GTP binding, percent of control in assay [3] of 209%. The same compound came in with a GTP binding signal, raw median fluorescence (lower = inhibition) (MCF (arbitrary fluorescence units)) in assay [5] of 306.

`O=C(COC(=O)/C=C/c1cccs1)Nc1ccc2ccccc2c1`: the call in assay [1], in assay [4] and in assay [6] was inactive. Moreover, in assay [2], the fluorescence, percent of control (lower = inhibition) amounted to 43.2%. This compound also displayed a GTP binding, percent of control in assay [3] of 58.6%. Also, in assay [5], the GTP binding signal, raw median fluorescence (lower = inhibition) (MCF (arbitrary fluorescence units)) stood at 183.

On to `CCOc1cc(/C=N/NC(=O)CSc2cccc3cccnc23)ccc1O`, for which the compound was called inactive in assay [1], in assay [4] and in assay [6]. Moreover, the fluorescence, percent of control (lower = inhibition) in assay [2] was determined as 35.6%. This compound gave a GTP binding, percent of control in assay [3] of 78.2%. Besides, the GTP binding signal, raw median fluorescence (lower = inhibition) (MCF (arbitrary fluorescence units)) in assay [5] is 188.

In the case of `COc1ccc2c(C)nc(N/C(N)=N/S(=O)(=O)c3ccc(C)cc3)nc2c1`, the compound was called inactive in assay [1], in assay [4] and in assay [6]. For the same compound, the fluorescence, percent of control (lower = inhibition) in assay [2] came out at 38.9%. In assay [3], this compound gave a GTP binding, percent of control of 87.9%. The GTP binding signal, raw median fluorescence (lower = inhibition) (MCF (arbitrary fluorescence units)) in assay [5] was 272.

As to `NC(=O)c1cc2nc(-c3ccco3)cc(C(F)(F)F)n2n1`, the result in assay [1], in assay [4] and in assay [6] was inactive. For the same compound, the fluorescence, percent of control (lower = inhibition) in assay [2] came to 29.6%. In addition, in assay [3], the GTP binding, percent of control was 40.3%. In addition, in assay [5], the GTP binding signal, raw median fluorescence (lower = inhibition) (MCF (arbitrary fluorescence units)) was found to be 91.8.
